Experimental data published in PubChem BioAssay AID1347416 (National Center for Advancing Translational Sciences (NCATS), 2020).
Out of some 4,100 compounds screened, about 1,600 (39%) were called active. Another 25% or so got no clear call; they are omitted. Calls come from the whole dose curve; as a rule, active = well fitted inhibition curve with a large enough effect; inconclusive = small, poorly fitted or top-dose-only effect; inactive = no such curve, though single readings can be large or run the other way. The list shows a part of the results. Where a call stands in place of a potency, no number is given.

Assay: qHTS Validation assay for Inhibitors of Plasmodium falciparum Dd2 growth in vitro; note: nearly all actives have a fitted effect of over 70% in size
Conditions: P. falciparum Dd2 in RBCs, SYBR Green growth, 72 h; series mostly up to 28.7 µM
Method in brief: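 P. falciparum Dd2-infected red blood cells (2.5% hematocrit, 0.3% parasitemia) grown 72 h at 37 °C under 5% O2 with compounds in a titration, 29 uM to 0.5 nM final. Growth read as SYBR Green-1 fluorescence after ~16 h lysis; artesunate 300 nM as positive control.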
Potency is the fitted concentration of half-maximal effect.

SMILES	Potency
Cc1ccc(CCNC(=O)C2CCN(C(=O)c3cc4c(=O)[nH]c(C)cn4n3)CC2)cc1	inactive
Cc1ccc(C)c(-c2[nH]ncc2CN2CCCC(CO)(CCc3ccccc3)C2)c1 (stereo unspecified)	inactive
Cn1cnc(S(=O)(=O)N2CCCOCCNC(=O)[C@@H]3CCC[C@@H]32)c1	inactive
Cc1ccc(NC(=O)CSc2n[nH]c(-c3ccccn3)n2)cc1	inactive
Cc1ccc(CN2CCc3nc(C(=O)Nc4nc(C)cs4)oc3CC2)cc1	inactive
OC(C[n+]1ccccc1)c1ccccc1 (stereo unspecified)	inactive
Cn1cc(-c2cccc(CO)c2)c2nc(COc3ccc(Cl)cc3)cn2c1=O	inactive
CC(C)COc1ccc(C(=O)N/C(=C\c2cccc([N+](=O)[O-])c2)C(=O)OC(C)C)cc1	0.531 µM (active)
CCCCCNC(=O)C1CCC(Cn2c(=O)c3sccc3n(CC(=O)N3CCCC3)c2=O)CC1 (stereo unspecified)	inactive
CC1(c2ccccc2)N(Cc2ccccc2)C(=O)OC12CCN(Cc1cccnc1)CC2 (stereo unspecified)	15.3 µM (active)
COc1ccc(-c2nc3ccccc3s2)cc1NC(=O)c1cc2ccccc2o1	inactive
CC(C)N(Cc1nc2ccccc2[nH]1)C(C)C	inactive
COc1cccc(CN(C)C(=O)CCc2nnc(-c3ccsc3)o2)c1	inactive
COCCN1C(=O)CS(=O)(=O)C12CCN(C(=O)c1cc(C)ccc1C)CC2	inactive
COc1ccc2[nH]c(C[C@@H]3C[C@@H](C(C)C)[C@H](CNCc4ccccc4O)C=C3C)nc2n1	0.243 µM (active)
Cn1cccc1CN1CCn2c(nnc2-c2ccccc2)C1	inactive
O=c1cc(-c2ccccc2)c2ccc3c(c2o1)CN(Cc1cccc(Cl)c1)CO3	0.842 µM (active)
CCOc1cccc(CN2C[C@@H]3C(=O)N(CCN4CCc5ccccc5C4)C(=O)[C@@H]3C2)c1	inactive
CCOc1ccccc1CN1C[C@@H]2C(=O)N(CCN3CCc4ccccc4C3)C(=O)[C@@H]2C1	inactive
CCOc1cc(C2c3c(-c4ccccc4O)n[nH]c3C(=O)N2Cc2cccnc2)ccc1O (stereo unspecified)	inactive
Cc1cc(C)cc(C(=O)NC2CCN(c3cc(-c4ccc(F)cc4)[nH]n3)C2)c1 (stereo unspecified)	inactive
CC(C(=O)N1CCCC1)N1CCN(S(=O)(=O)c2ccc(C(C)(C)C)cc2)CC1 (stereo unspecified)	3.35 µM (active)

SMILES	Potency
COc1ccc(-n2nc(C3CCN(Cc4ccc(C(F)(F)F)cc4)CC3)[nH]c2=O)cc1	inactive
COc1ccccc1NC(=O)c1nn(C)c2c1CS(=O)(=O)c1ccccc1-2	inactive
COc1ccccc1Nc1c2c(nc3ccc(NC(=O)/C=C/c4cccc(OC)c4OC)cc13)CCCC2	5.96 µM (active)
Cc1ccc(C2Cn3nnc(-c4noc(-c5n[nH]c6c5CCCC6)n4)c3CO2)cc1 (stereo unspecified)	13.3 µM (active)
COc1cc(C#Cc2c(-c3cncn3C)n(C)c3ccc(-c4ccc5[nH]ccc5c4)cc23)cc(OC)c1	2.37 µM (active)
Clc1ccc2c(N/N=C/c3cccc(Br)c3)ccnc2c1	10.6 µM (active)
CCOc1ccccc1NC(=O)Cn1c(-c2ccccc2)nc(C)cc1=O	inactive
COc1cc(O)c(C(CCN2CCN(c3ccccc3)CC2)c2ccc(N(C)C)cc2)c(OC)c1 (stereo unspecified)	0.596 µM (active)
O=C(NCc1ccco1)c1cc(-c2ccncc2)nc2ccccc12	5.96 µM (active)
CC(=O)N1CCN(c2nc3c(s2)CC(C(=O)NCc2cccc(Cl)c2)CC3)CC1 (stereo unspecified)	inactive
O=C(c1cc(C(F)(F)F)[nH]n1)N1CC[C@@H](c2ccc(F)cc2)[C@H](O)C1	inactive
Cn1c(=O)c(=O)n(C)c2cc(N3CCCC3)c(NC(=O)c3ccccc3F)cc21	inactive
Cc1oc2ccc(O)c(CN(C)Cc3ccccc3)c2c1C(=O)Nc1cccc(C(F)(F)F)c1	2.11 µM (active)
O=C(Nc1nc(-c2ccccn2)cs1)c1ccc(F)c(S(=O)(=O)N2CCOCC2)c1	2.11 µM (active)
Cc1cc2c(c3oc(=O)c4ccccc4c13)CN(Cc1ccc(F)cc1)CO2	2.66 µM (active)
COc1ccccc1CNC(=O)[C@@H](C)C1CC[C@@]2(C)CC[C@H](NC(=O)c3cncnc3)[C@@H](C)[C@@H]2[C@H]1O (stereo partly specified)	2.37 µM (active)
O=C(c1ccncc1)N1CCC(Cc2nc(-c3ccccc3)n[nH]2)CC1	inactive
Cc1ccc(OC2(C(=O)NC(C)c3nn[nH]n3)CCNCC2)cc1 (stereo unspecified)	inactive
Cn1nc(C(F)(F)F)c(-c2ccc(F)cc2)c1NC(=O)Nc1ccc(F)cc1	1.88 µM (active)
COc1cccc(CN2CCC3(CC2)OC(=O)N(Cc2ccccc2)C3(C)c2ccccc2)c1 (stereo unspecified)	15 µM (active)
O=C(NC1=C(Nc2ccc(Cl)cc2)C(=O)c2ccccc2C1=O)c1ccccc1	0.473 µM (active)
CCCn1c2c(c(=N)c3c1CCC3)CCC2	13.3 µM (active)

SMILES	Potency
CCN1CCN(Cc2ccc(NC(=O)c3cc(NC(=O)c4nccnc4N)cc(OC)c3)cc2C(F)(F)F)CC1	4.73 µM (active)
CC(=O)Nc1ccc(NS(=O)(=O)c2cc(Br)cc3c2N(C(=O)C2CC2)CC3)cc1	inactive
COc1ccc(-c2csc(NC(=O)C(CC(=O)O)N3CCOCC3)n2)cc1 (stereo unspecified)	inactive
Clc1cnccc1CN1CC(CNc2ccccc2)C2(C1)CN(c1ccccc1)C2 (stereo unspecified)	13.7 µM (active)
CN1C(=O)CS(=O)(=O)C12CCN(C(=O)c1cc(F)ccc1Cl)CC2	inactive
O=C(N[C@H]1C[C@H]2C(=O)NC[C@@H](CCC(=O)N3CCN(c4ccccc4)CC3)N2C1)C1CC1	inactive
CCO[C@H]1OC(C(=O)N2CCN(Cc3ccc4c(c3)OCO4)CC2)=C[C@@H](c2cn(C(C)=O)c3ccccc23)[C@@H]1CCCO	8.41 µM (active)
CCOC(=O)c1c(C)oc2nc(C)nc(Nc3ccc(CC)cc3)c12	7.5 µM (active)
COC(=O)c1c(-c2c(Cl)cccc2Cl)noc1NC(=O)NN1CCCCC1	2.37 µM (active)
COc1ccc(C(=O)N2CCCn3cc(-c4ccccc4F)nc32)cn1	inactive
COC(=O)C1=C(C)N(c2ccc(OC)cc2)C(C)=C(C(=O)OC)C1c1ccccc1	9.44 µM (active)
COc1ccc(C(=O)N2CCC(Cc3nc(-c4ccccc4)n[nH]3)CC2)cc1OC	inactive
COc1ccc(CNCC(O)(c2ccc(Cl)cc2)c2ccc(Cl)cc2)cc1	1.5 µM (active)
O=C(c1cccs1)c1cn(CCOc2ccc(Cl)cc2)c2ccccc12	5.96 µM (active)
COc1ccccc1S(=O)(=O)Cc1ccc(C(=O)NCc2cccs2)o1	inactive
CCn1cnc2c(Nc3cc(F)cc(F)c3)nc(C#N)nc21	2.37 µM (active)
O=c1c2c([nH]c3ccc(Br)cc13)CCCC2	6.68 µM (active)
COc1ccc(CNC[C@H]2O[C@H](Cc3cc(-c4ccc(OC)cc4)on3)CC[C@@H]2O)cc1	10.6 µM (active)
COc1cc(OC)c(NC(=O)n2ncc3cc(Cl)ccc32)cc1Cl	inactive
CC(C)c1cccc(NC(=O)C2CCN(C(=O)c3ncn4c3COC(c3ccccc3)C4)CC2)c1 (stereo unspecified)	inactive
CC[C@@H](NC(C)=O)C(=O)N1CCOc2c(cc(-c3cccs3)cc2OC)C1	inactive
Cc1ccc(N=Nc2ccc(O)c3ncccc23)cc1	inactive
